From PubChem BioAssay (NCATS)
Values without a mark were called inactive. Records with an inconclusive call do not appear. Where a call stands in place of a potency, no number is given. The source made the active and inactive calls. Unless noted, calls follow the shape of the dose curve; as a rule, active = well fitted curve in the direction sought with a large enough effect; inconclusive = small, poorly fitted or top-dose-only effect, or another doubt; inactive = no such curve, though single readings can be large; an effect the other way counts as inactive or inconclusive.

test system: not listed separately; assay: Cell Viability - N2a (AID 540); conditions: N2a mouse neuroblastoma cell viability; activity change, negative = cytotoxicity: at 92.2 µM (top of the series); also: nearly all actives have a fitted effect of over 45% in size
Procedure, shortened: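 CellTiter-Glo ATP luminescence, read 20 min after reagent at room temperature, reported viability following 40 h compound treatment at 37 °C. N2a mouse neuroblastoma cells seeded 1500/well; Hill equation gave AC50.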

| Compound | activity change, negative = cytotoxicity |
| --- | --- |
| ClC1=C(Cl)C2(Cl)C3C(Cl)C(Cl)CC3C1(Cl)C2(Cl)Cl (centres undefined) | -82.9% (active) |
| O=[N+]([O-])C(Br)Br | -119% (active) |
| [Cd+2].[Cl-].[Cl-] | -109% (active) |

test system: not listed separately; assay: Cell Viability - NIH 3T3 (AID 541); conditions: NIH 3T3 cell viability, qHTS; activity change, negative = cytotoxicity: at 92.2 µM (top of the series);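 also: cells exposed to compound for 40 hours; nearly all actives have a fitted effect of over 25% in size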; also: potency is read from the fitted curve at half-maximal effect
Procedure, shortened: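 Intracellular ATP (CellTiter-Glo luminescence, 20 min at room temperature) measured after 40 hr compound exposure at 37 °C of 1000 NIH 3T3 mouse fibroblasts/well in complete medium; AC50 derived by Hill-equation modelling of qHTS concentration-response curves.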

| Compound | Potency | activity change, negative = cytotoxicity |
| --- | --- | --- |
| ClC1=C(Cl)C2(Cl)C3C(Cl)C(Cl)CC3C1(Cl)C2(Cl)Cl (centres undefined) | inactive |  |
| O=[N+]([O-])C(Br)Br | 31.6 µM (active) |  |
| [Cd+2].[Cl-].[Cl-] |  | -132% (active) |

biological target: 3',5'-cyclic-AMP phosphodiesterase 4B (Homo sapiens) (UniProt Q07343); assay: qHTS Assay for Inhibitors of PDE-IV (AID 607; active = well fitted activation curve with a large enough effect in the main read-out, with a control signal flat, not every such curve was filed as active); conditions: HEK293 ACTOne CNG channel cells, membrane potential fluorescence; series mostly up to 22.9 µM
Procedure, shortened: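 ACTOne HEK293 cells carry a modified cAMP-gated CNG channel and express endogenous PDE4; plated 1000 cells/well, compounds up to 22.9 uM final. Membrane-potential dye fluorescence (ex 535/em 590) was read; parental cells received 10 uM forskolin + 100 uM RO 20-1724.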

Chain of 3',5'-cyclic-AMP phosphodiesterase 4B (Homo sapiens) (Q07343 whole entry, looked up): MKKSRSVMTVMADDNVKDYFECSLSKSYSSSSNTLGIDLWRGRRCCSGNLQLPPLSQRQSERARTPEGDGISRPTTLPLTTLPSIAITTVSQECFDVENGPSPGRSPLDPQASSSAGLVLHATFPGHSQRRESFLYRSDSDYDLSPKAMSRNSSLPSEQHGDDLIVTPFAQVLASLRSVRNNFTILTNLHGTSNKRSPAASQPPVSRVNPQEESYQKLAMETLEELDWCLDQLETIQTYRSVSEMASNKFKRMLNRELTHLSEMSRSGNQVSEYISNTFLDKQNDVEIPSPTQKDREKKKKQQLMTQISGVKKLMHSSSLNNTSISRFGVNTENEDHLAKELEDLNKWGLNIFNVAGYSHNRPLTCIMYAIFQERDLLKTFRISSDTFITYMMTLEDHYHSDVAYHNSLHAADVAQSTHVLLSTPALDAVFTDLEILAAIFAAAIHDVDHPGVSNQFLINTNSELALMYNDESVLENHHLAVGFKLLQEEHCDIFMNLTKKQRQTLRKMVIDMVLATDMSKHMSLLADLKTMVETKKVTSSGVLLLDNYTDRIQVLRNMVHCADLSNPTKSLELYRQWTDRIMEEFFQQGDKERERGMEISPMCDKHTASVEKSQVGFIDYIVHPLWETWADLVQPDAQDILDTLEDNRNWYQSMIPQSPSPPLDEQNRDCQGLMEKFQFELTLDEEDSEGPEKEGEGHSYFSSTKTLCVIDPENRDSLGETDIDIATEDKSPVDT

| Compound | outcome |
| --- | --- |
| Oc1cc2c(cc1O)[C@H]1c3ccccc3CN[C@H]1CC2 | inactive |
| O=c1ccc2cc(O[C@@H]3O[C@@H](CO)[C@@H](O)[C@@H](O)[C@H]3O)c(O)cc2o1 | inactive |
| C[C@@H]1CCC/C=C\[C@H]2C[C@H](O)C[C@@H]2[C@H](O)/C=C\C(=O)O1 | inactive |
| CC(C)(C)[C@@]1(O)C[C@@H]2OC(=O)C[C@@]23C(=O)O[C@H]2OC(=O)[C@@H](O)[C@]231 | inactive |
| CC(C)[C@@]1(NC(=O)[C@@H]2C[C@H]3c4cccc5[nH]cc(c45)C[C@@H]3N(C)C2)O[C@@]2(O)[C@H]3CCCN3C(=O)[C@@H](Cc3ccccc3)N2C1=O | inactive |
| O=c1cccc2n1C[C@@H]1C[C@H]2CN2CCCC[C@H]12 | inactive |
| CC1=C2[C@@H]3OC(=O)[C@H](C)[C@H]3CC[C@@]2(C)C=CC1=O | inactive |
| COc1cc2c(cc1OC)-c1c(OC)c(OC)c(CO)c3c1[C@H](C2)N(C)CC3 | inactive |
| COC[C@H]1OC(=O)c2coc3c2[C@@]1(C)C1=C(C3=O)[C@H]2CCC(=O)[C@@]2(C)C[C@H]1OC(C)=O | inactive |
| C[C@H]1CCCC=CC2C[C@H](O)C[C@@H]2[C@H](O)/C=C\C(=O)O1 (some centres undefined) | inactive |
| COC1=C[C@H]2[C@@H]3Cc4ccc(OC)c(O)c4[C@@]2(CCN3C)CC1=O | inactive |
| OC[C@H]1CCCN2CCCC[C@@H]12 | inactive |
| CC(C)(O)[C@H]1[C@H]2OC(=O)[C@@H]1[C@]1(O)C[C@H]3O[C@]34C(=O)O[C@H]2[C@]14C | inactive |
| C[C@@H]1O[C@@H](O[C@H]2C[C@@H](O)[C@]3(CO)[C@@H]4[C@@H](O)C[C@]5(C)[C@H](C6=CC(=O)OC6)CC[C@@]5(O)[C@H]4CC[C@@]3(O)C2)[C@H](O)[C@H](O)[C@@H]1O | inactive |
| C=C1C/C(=C\C)C(=O)O[C@@H]2CCN3CC=C(COC(=O)[C@]1(C)O)[C@H]23 | inactive |
| COc1ccc(C[C@@H]2NC[C@H](O)[C@H]2OC(C)=O)cc1 | inactive |
| Oc1cc2c(cc1O)[C@H]1c3ccccc3CN[C@@H]1CC2 | inactive |
| COc1cc2c(cc1OC)-c1c(O)c(OC)cc3c1[C@@H](C2)N(C)CC3 | inactive |

test system: not listed separately; assay: Cellular Toxicity (caspase-3) HepG2 (AID 654); conditions: HepG2 caspase-3 activation, luminescence, 0% = DMSO only, 100% = tamoxifen; series mostly up to 92.2 µM;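 also: cells exposed to compound for 16 hours before reading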
Procedure, shortened: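 Caspase 3/7 activation is measured as a luminescence increase (aminoluciferin substrate) after 16 h compound exposure of human hepatocarcinoma HepG2 cells. AC50 values are Hill fits, scaled between DMSO baseline and 100 uM tamoxifen stimulation.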

| Compound | outcome |
| --- | --- |
| ClC1=C(Cl)C2(Cl)C3C(Cl)C(Cl)CC3C1(Cl)C2(Cl)Cl (centres undefined) | inactive |
| O=[N+]([O-])C(Br)Br | inactive |
| [Cd+2].[Cl-].[Cl-] | inactive |

test system: not listed separately; assay: Cellular Toxicity (caspase-3) BJ (AID 658); conditions: BJ fibroblasts, luminescence, normalized: DMSO 0%, staurosporine 100%; series mostly up to 91.7 µM;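 also: cells exposed to compound for 16 hours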
Procedure, shortened: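 Plated BJ cells (1000/well) rested 5 hr, received compound for 16 hr at 37 °C, then Caspase-Glo 3/7 reagent for 1 hr at room temperature before luminescence reading.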

| Compound | outcome |
| --- | --- |
| ClC1=C(Cl)C2(Cl)C3C(Cl)C(Cl)CC3C1(Cl)C2(Cl)Cl (centres undefined) | inactive |
| O=[N+]([O-])C(Br)Br | inactive |
| [Cd+2].[Cl-].[Cl-] | inactive |

test system: not listed separately; assay: Cellular Toxicity (caspase-3) MRC-5 (AID 659); conditions: MRC-5 cells, luminescence, normalized: DMSO 0%, 10 µM staurosporine 100%; series mostly up to 91.7 µM
Procedure, shortened: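 Apoptosis readout in MRC-5 cells: luciferase light generated after caspase 3/7 cleaves a peptide-aminoluciferin substrate, measured post 16 hr compound incubation at 37 °C.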

| Compound | outcome |
| --- | --- |
| ClC1=C(Cl)C2(Cl)C3C(Cl)C(Cl)CC3C1(Cl)C2(Cl)Cl (centres undefined) | inactive |
| O=[N+]([O-])C(Br)Br | inactive |
| [Cd+2].[Cl-].[Cl-] | inactive |

test system: not listed separately; assay: Cellular Toxicity (caspase-3) Mesangial (AID 660); conditions: mesangial cells; Potency: caspase-3 activation; series mostly up to 91.7 µM;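 also: combined caspase 3 and 7 activity read by Caspase-Glo luminescence; cells exposed to compound for 16 h before the caspase read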
Procedure, shortened: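 Caspase 3/7 activation measured by Caspase-Glo 3/7 luminescence (20 min, room temperature) following 16 h exposure of mesangial cells (1000/well); AC50 from Hill-equation fit, normalized to DMSO and 100 uM tamoxifen.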

| Compound | Potency |
| --- | --- |
| ClC1=C(Cl)C2(Cl)C3C(Cl)C(Cl)CC3C1(Cl)C2(Cl)Cl (centres undefined) | inactive |
| O=[N+]([O-])C(Br)Br | inactive |
| [Cd+2].[Cl-].[Cl-] | inactive |

test system: not listed separately; assay: Cellular Toxicity (caspase-3) Hek293 (AID 664); conditions: HEK293 caspase-3 activation, DMSO = 0%, 100 µM tamoxifen = 100%; at 92.2 µM (top of the series);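 also: cells exposed to compound for 16 h at 37 °C before readout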
Procedure, shortened: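 Concentration-response qHTS: caspase 3/7 activation measured by luminescent aminoluciferin substrate cleavage after 16 h compound exposure of Hek 293 cells. AC50 from Hill equation, with DMSO as basal and 100 uM tamoxifen as 100%.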

| Compound | caspase-3 activation |
| --- | --- |
| ClC1=C(Cl)C2(Cl)C3C(Cl)C(Cl)CC3C1(Cl)C2(Cl)Cl (centres undefined) | 204% (active) |
| O=[N+]([O-])C(Br)Br | -9.23% |
| [Cd+2].[Cl-].[Cl-] | 1.43% |

test system: not listed separately; assay: Cellular Toxicity (caspase-3) NIH 3T3 (AID 666); conditions: NIH 3T3 caspase-3 activation, apoptosis/toxicity, 0% DMSO, 100% is 100 µM tamoxifen; series mostly up to 92.2 µM;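 also: caspase signal read after 16 h compound exposure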
Procedure, shortened: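 Caspase-Glo 3/7 luminescence reported caspase activation in 1000 NIH 3T3 cells/well after 16 h compound exposure at 37 C. DMSO set basal and 100 uM tamoxifen set 100% stimulation; concentration-response modeled with the Hill equation for AC50.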

| Compound | outcome |
| --- | --- |
| ClC1=C(Cl)C2(Cl)C3C(Cl)C(Cl)CC3C1(Cl)C2(Cl)Cl (centres undefined) | inactive |
| O=[N+]([O-])C(Br)Br | inactive |
| [Cd+2].[Cl-].[Cl-] | inactive |

test system: not listed separately; assay: Cellular Toxicity (caspase-3) Renal Proximal Tubule (AID 667); conditions: renal proximal tubule cells; at 91.7 µM (top of the series) unless noted;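 also: cells exposed to compound for 16 hours at 37 °C before detection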
Procedure, shortened: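 AC50 derived by standard Hill fit of concentration-response data, normalized between DMSO basal and 10 uM staurosporine as 100% stimulation. Cells: primary rat kidney proximal tubule, 16 h treatment at 37 °C.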

| Compound | caspase-3 activation |
| --- | --- |
| ClC1=C(Cl)C2(Cl)C3C(Cl)C(Cl)CC3C1(Cl)C2(Cl)Cl (centres undefined) | 19% |
| O=[N+]([O-])C(Br)Br | 2.88% |
| [Cd+2].[Cl-].[Cl-] | -13.6% |

biological target: Guanine nucleotide-binding protein G(i) subunit alpha-1 (Homo sapiens) (UniProt P63096); assay: qHTS Assay for Inhibitors of RGS12 GoLoco Motif Activity (Green Fluorophore) (AID 879); conditions: Galphai1/FITC-RGS12 GoLoco peptide, fluorescence polarization; series mostly up to 57.1 µM; also: potency is read from the fitted curve at half-maximal effect
Procedure, shortened: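 A drop in FITC polarization marked displacement of the FITC-tagged RGS12 GoLoco peptide (10 nM) from Gαi1 (50 nM). Compounds were incubated 10 min at room temperature in Tris pH 7.5 buffer containing 150 mM NaCl, 0.1 mM GDP and 0.05% NP40; unlabeled peptide titration served as control.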

Chain of Guanine nucleotide-binding protein G(i) subunit alpha-1 (Homo sapiens) (P63096 whole entry, looked up): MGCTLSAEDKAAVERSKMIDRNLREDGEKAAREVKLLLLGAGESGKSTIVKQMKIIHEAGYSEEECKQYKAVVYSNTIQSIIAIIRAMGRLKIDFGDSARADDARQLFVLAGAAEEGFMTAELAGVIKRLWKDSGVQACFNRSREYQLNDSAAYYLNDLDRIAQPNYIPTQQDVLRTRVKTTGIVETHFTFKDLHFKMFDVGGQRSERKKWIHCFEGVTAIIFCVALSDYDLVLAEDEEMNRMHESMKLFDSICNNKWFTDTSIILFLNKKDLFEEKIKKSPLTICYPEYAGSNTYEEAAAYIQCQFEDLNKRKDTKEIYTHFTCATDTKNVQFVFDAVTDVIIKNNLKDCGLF

| Compound | Potency |
| --- | --- |
| CCCCCCCCCCCCCC(=O)O[C@H]1[C@@H](C)[C@@]2(O)[C@@H](C=C(CO)C[C@]3(O)C(=O)C(C)=C[C@@H]23)C2C(C)(C)[C@]21OC(C)=O (some centres undefined) | inactive |
| COC[C@H]1OC(=O)c2coc3c2[C@@]1(C)C1=C(C3=O)[C@H]2CCC(=O)[C@@]2(C)C[C@H]1OC(C)=O | 25.1 µM (active) |
| C[C@@H]1O[C@@H](O[C@H]2C[C@@H](O)[C@]3(CO)[C@@H]4[C@@H](O)C[C@]5(C)[C@H](C6=CC(=O)OC6)CC[C@@]5(O)[C@H]4CC[C@@]3(O)C2)[C@H](O)[C@H](O)[C@@H]1O | inactive |
| Oc1cc2c(cc1O)[C@H]1c3ccccc3CN[C@@H]1CC2 | inactive |

biological target: Cytochrome P450 2C9 (Homo sapiens) (UniProt P11712); assay: qHTS Assay for Inhibitors and Substrates of Cytochrome P450 2C9 (AID 883); conditions: recombinant CYP2C9, luciferin-H luminescence, 60 min; series mostly up to 57.1 µM; also: nearly all actives have a fitted effect of over 60% in size
Procedure, shortened: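 A luminogenic readout tracked human CYP2C9 (10nM) converting deoxyluciferin (100uM, at KM) in 25mM KPO4 during 60 min at 37C with regenerated NADPH. Values normalized to 57uM sulphaphenazole as complete inhibition.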

Chain of Cytochrome P450 2C9 (Homo sapiens) (P11712 whole entry, looked up): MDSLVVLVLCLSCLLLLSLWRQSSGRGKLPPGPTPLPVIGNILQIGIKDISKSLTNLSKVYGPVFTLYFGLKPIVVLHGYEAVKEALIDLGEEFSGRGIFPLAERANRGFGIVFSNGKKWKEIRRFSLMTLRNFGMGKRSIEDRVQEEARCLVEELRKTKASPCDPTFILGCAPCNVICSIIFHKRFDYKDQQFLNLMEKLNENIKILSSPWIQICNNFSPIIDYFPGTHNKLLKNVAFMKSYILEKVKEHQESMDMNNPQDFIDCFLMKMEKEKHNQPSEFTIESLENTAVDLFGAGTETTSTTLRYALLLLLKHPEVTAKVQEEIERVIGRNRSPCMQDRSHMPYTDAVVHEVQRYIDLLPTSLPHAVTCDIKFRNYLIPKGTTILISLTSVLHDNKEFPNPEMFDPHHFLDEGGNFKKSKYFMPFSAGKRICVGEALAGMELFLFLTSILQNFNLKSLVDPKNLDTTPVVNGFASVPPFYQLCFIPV

| Compound | Potency |
| --- | --- |
| CC(C)(C)[C@@]1(O)C[C@@H]2OC(=O)C[C@@]23C(=O)O[C@H]2OC(=O)[C@@H](O)[C@]231 | inactive |
| O=c1cccc2n1C[C@@H]1C[C@H]2CN2CCCC[C@H]12 | inactive |
| CC1=C2[C@@H]3OC(=O)[C@H](C)[C@H]3CC[C@@]2(C)C=CC1=O | inactive |
| COc1cc2c(cc1OC)-c1c(OC)c(OC)c(CO)c3c1[C@H](C2)N(C)CC3 | inactive |
| COC1=C[C@H]2[C@@H]3Cc4ccc(OC)c(O)c4[C@@]2(CCN3C)CC1=O | inactive |
